These results are taken from the supplement of paper PMC6522484.

Assay [1] deals with DLD1. Nature of the assay: cell viability (CellTiter-Glo) relative to plate median (fraction of plate median); higher = more viable cells. The following applies: 5 µM; treatment time 24 h; reporter: 7TFP. A digest of the protocol:
(§1)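 Colorectal cancer cell lines stably transduced with lentiviral TCF/Wnt firefly luciferase reporters (7TFP or TCF4/Wnt) were seeded in 384-well plates. 24 h later they received library compounds at a final 5 µM for 24 h. Parallel plates were read for firefly luciferase or CellTiterGlo luminescence on a Tecan F500 reader. Each well's signal was normalised to the plate median (webcellHTS2, additive, no log transformation), and the mean of two independent replicates is reported.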
Background: Cellular ATP, detected with luciferase, serves as a proxy for viable cell number.

Assay [2] deals with HCT116. The assay is described as above. Conditions: 5 µM; treatment time 24 h; reporter: TCF4/Wnt. In a few lines:
as §1

Assay [3] relates to SW480. The description is as above. Conditions: 5 µM; treatment time 24 h; reporter: 7TFP. A digest of the protocol:
as §1

The test system of assay [4] is DLD1. Nature of the assay: TCF/Wnt firefly luciferase reporter signal relative to plate median (fraction of plate median); higher = higher Wnt reporter signal. Conditions: 5 µM; treatment time 24 h; reporter: 7TFP. A digest of the protocol: as §1
(In a reporter assay the amount or activity of a reporter protein is the signal.)

Assay [5] relates to SW480. Described as above. The following applies: 5 µM; treatment time 24 h; reporter: 7TFP. In a few lines:
as §1

Where “and” joins values, the source holds several entries; their conditions need not be identical. Identical values can stand only once. ± gives the standard deviation of the averaged measurements.

With `O=C1C=CC(=C(c2ccc(O)cc2)c2ccc(O)cc2)C=C1`, the cell viability is 0.99 ± 0.057 in assay [1], 0.944 ± 0.018 in assay [2] and 1.01 ± 0.035 in assay [3]. Further, the “TCF/Wnt firefly luciferase reporter signal” value in assay [4] was found to be 0.851 ± 0.038; in assay [5], 0.93 ± 0.099.

`CC1(C)C2CC(=O)O[C@@]3(C)C4=CC(=O)O[C@@H](c5ccoc5)[C@]4(C)CCC3[C@@]2(C)C=C[C@H]1O` (stereo not given in full): the cell viability came to 0.95 ± 0.065 in assay [1], 1.03 ± 0.047 in assay [2] and 0.993 ± 0.024 in assay [3]. The “TCF/Wnt firefly luciferase reporter signal” value turned out to be 1.05 ± 0.11 in assay [4] and 1.04 ± 0.16 in assay [5].

Consider `COc1cc(C(N)=O)ccc1O` [4-Hydroxy-3-methoxy-benzoic acid amide, Vanillic acid amide], for which the cell viability is 0.953 ± 0.032 in assay [1], 1.125 ± 0.0071 in assay [2] and 1.06 ± 0.014 in assay [3]. The “TCF/Wnt firefly luciferase reporter signal” value in assay [4] worked out at 1.06 ± 0.086; in assay [5], 0.942 ± 0.064.

For the compound `CNCCC=C1c2ccccc2CCc2ccccc21`, the cell viability in assay [1] stood at 0.9585 ± 0.00071; in assay [2] it was 0.979 ± 0.12; in assay [3], 0.972 ± 0.0057. For the same compound, the “TCF/Wnt firefly luciferase reporter signal” value worked out at 1.02 ± 0.079 in assay [4] and 1.04 ± 0.12 in assay [5].

As for `CC1(C)S[C@@H]2[C@H](NC(=O)[C@H](N)c3ccc(O)cc3)C(=O)N2[C@H]1C(=O)O`, the figures for the cell viability in assay [1], in assay [2] and in assay [3] were 0.928 ± 0.049, 1.02 ± 0.067 and 0.95 ± 0.016, respectively. The “TCF/Wnt firefly luciferase reporter signal” value in assay [4] was found to be 1.11 ± 0.092; in assay [5] it was 1.01.

As for `COc1ccc(C(=O)c2ccccc2O)c(O)c1`, the cell viability amounted to 0.953 ± 0.022 in assay [1], 0.977 ± 0.0028 in assay [2] and 0.952 ± 0.016 in assay [3]. Further, the “TCF/Wnt firefly luciferase reporter signal” value in assay [4] was determined as 1.16 ± 0.042; in assay [5], 1.06 ± 0.057.

Regarding `CC(=O)OCC(=O)[C@H]1CC[C@H]2[C@@H]3CC=C4C[C@@H](O)CC[C@]4(C)[C@H]3CC[C@]12C`, the cell viability is 1.04 ± 0.05 in assay [1], 1.03 ± 0.057 in assay [2] and 1.04 ± 0.028 in assay [3]. Further, the “TCF/Wnt firefly luciferase reporter signal” value in assay [4] turned out to be 1.01 ± 0.13; in assay [5], 0.975 ± 0.064.

For `Cc1cccc(CN2CCN(C(c3ccccc3)c3ccc(Cl)cc3)CC2)c1` (stereo not given), the cell viability in assay [1] turned out to be 1.06 ± 0.028; in assay [2] it was 1.05 ± 0.028; in assay [3], 0.987 ± 0.0099. In addition, the “TCF/Wnt firefly luciferase reporter signal” value was found to be 1.02 ± 0.038 in assay [4] and 0.998 ± 0.046 in assay [5].

On to `O=c1cc(-c2ccccc2)oc2cc(O)cc(O)c12`, for which the cell viability was 1.01 in assay [1], 1.02 ± 0.035 in assay [2] and 1.02 ± 0.045 in assay [3]. Besides, the “TCF/Wnt firefly luciferase reporter signal” value in assay [4] worked out at 1.03 ± 0.23; in assay [5], 1.09 ± 0.064.

In the case of `COc1ccc2cc1Oc1ccc(cc1)C[C@H]1c3c(cc4c(c3Oc3cc5c(cc3OC)CCN(C)[C@@H]5C2)OCO4)CCN1C`, the results for the cell viability in assay [1], in assay [2] and in assay [3] were 1.02 ± 0.052, 0.934 ± 0.052 and 1.14 ± 0.035, respectively. Also, the “TCF/Wnt firefly luciferase reporter signal” value in assay [4] came out at 1 ± 0.054; in assay [5], 1.05 ± 0.028.

Consider `C[C@H](CCC(=O)O)[C@H]1CC[C@H]2[C@@H]3C(=O)C[C@@H]4CC(=O)CC[C@]4(C)[C@H]3CC(=O)[C@]12C`, for which the cell viability was 0.956 and 0.954 in assay [1]; 0.911 and 0.941 in assay [2]; 0.912 and 0.967 in assay [3]. Also, the “TCF/Wnt firefly luciferase reporter signal” value was 0.894 and 1.06 in assay [4]; 1.05 and 1.15 in assay [5].

With `CC(=O)Oc1cc(C)c2c(c1C=O)Oc1c(c(C)c(OC(C)=O)c3c1C(OC(C)=O)OC3=O)OC2=O` (stereo not given), the figures for the cell viability in assay [1], in assay [2] and in assay [3] were 1.025 ± 0.0071, 0.949 ± 0.039 and 1.04 ± 0.063, respectively. Further, the figures for the “TCF/Wnt firefly luciferase reporter signal” value in assay [4] and in assay [5] were 0.875 ± 0.084 and 1.01 ± 0.099, respectively.

For `CCCCCCc1ccc(O)cc1O`, the cell viability in assay [1] was determined as 1.04 ± 0.061; in assay [2], 1.14 ± 0.021; in assay [3], 1.07. Also, the “TCF/Wnt firefly luciferase reporter signal” value was determined as 1.09 ± 0.014 in assay [4] and 1 ± 0.11 in assay [5].

Regarding `O=C1C=C2CC3(O)COc4c(ccc(O)c4O)C3=C2C=C1O` (stereo not given), the cell viability in assay [1] amounted to 0.988 ± 0.073; in assay [2], 1.04 ± 0.065; in assay [3], 1.06 ± 0.13. Also, the “TCF/Wnt firefly luciferase reporter signal” value in assay [4] turned out to be 0.943 ± 0.081; in assay [5], 1.05.

Take `COc1ccc(CCN(C)CCCC(C#N)(c2ccc(OC)c(OC)c2)C(C)C)cc1OC` (stereo not given): the cell viability in assay [1] was 1.04 ± 0.12; in assay [2] it was 0.971 ± 0.07; in assay [3], 1.02 ± 0.014. The “TCF/Wnt firefly luciferase reporter signal” value in assay [4] was 1.01 ± 0.12; in assay [5] it was 1.03 ± 0.11.

With `CCCCc1oc2ccccc2c1C(=O)c1cc(I)c(OCCN(CC)CC)c(I)c1`, the values for the cell viability in assay [1], in assay [2] and in assay [3] were 1.02 ± 0.089, 1.02 ± 0.036 and 0.964 ± 0.019, respectively. The results for the “TCF/Wnt firefly luciferase reporter signal” value in assay [4] and in assay [5] were 1.02 ± 0.029 and 1.04 ± 0.1, respectively.

Regarding `O=c1c(-c2ccc(O)cc2)coc2cc(O)cc(O)c12` [Genistein (Biofocus)], the cell viability came out at 1.05 ± 0.078 in assay [1], 1.04 ± 0.09 in assay [2] and 1.08 ± 0.099 in assay [3]. Besides, the “TCF/Wnt firefly luciferase reporter signal” value worked out at 1.21 ± 0.15 in assay [4] and 1.06 ± 0.021 in assay [5].

`COC(=O)/C=C/c1ccc(O)c(O)c1` [Caffeic acid methylester]: the cell viability came to 0.918 ± 0.079 in assay [1], 0.987 ± 0.12 in assay [2] and 0.979 ± 0.072 in assay [3]. In addition, the “TCF/Wnt firefly luciferase reporter signal” value in assay [4] came to 1.02 ± 0.098; in assay [5] it was 1.04 ± 0.087.

Take `C[C@]12CCC[C@H](O1)c1c(cc3c(c1O)C(=O)c1c(O)cc(O)cc1C3=O)O2` [Averufin (Isoform B, Compound ID 7395)]: the cell viability in assay [1] was determined as 1.09 ± 0.14; in assay [2], 1.01 ± 0.014; in assay [3], 1.03 ± 0.054. Moreover, the “TCF/Wnt firefly luciferase reporter signal” value is 1.02 ± 0.035 in assay [4] and 0.942 ± 0.14 in assay [5].

Consider `NS(=O)(=O)c1cc2c(cc1C(F)(F)F)NCNS2(=O)=O`, for which the cell viability in assay [1] came out at 1.02 ± 0.17; in assay [2] it was 1.09 ± 0.021; in assay [3] it was 1.04 ± 0.057. Also, the “TCF/Wnt firefly luciferase reporter signal” value in assay [4] came out at 1.12 ± 0.064; in assay [5], 1.15 ± 0.092.

As for `N[C@H](Cc1ccccc1)C(=O)O`, the figures for the cell viability in assay [1], in assay [2] and in assay [3] were 1.03 ± 0.066, 1.07 ± 0.064 and 1.01 ± 0.078, respectively. Also, the results for the “TCF/Wnt firefly luciferase reporter signal” value in assay [4] and in assay [5] were 1.17 ± 0.05 and 1 ± 0.15, respectively.

On to `COc1ccc([C@H]2Oc3cc(OC)cc(OC)c3C[C@H]2O)cc1`, for which the cell viability in assay [1] is 1 ± 0.029; in assay [2], 0.941 ± 0.098; in assay [3] it was 0.9645 ± 0.005. In addition, the “TCF/Wnt firefly luciferase reporter signal” value is 0.923 ± 0.046 in assay [4] and 1.03 ± 0.052 in assay [5].

With `COc1cc2oc3cc(OC)c(OC)c(CC=C(C)C)c3c(=O)c2c(OC)c1CC=C(C)C`, the values for the cell viability in assay [1], in assay [2] and in assay [3] were 1.03 ± 0.028, 1.08 ± 0.13 and 1.035 ± 0.0071, respectively. Moreover, the entries for the “TCF/Wnt firefly luciferase reporter signal” value in assay [4] and in assay [5] were 1.23 ± 0.12 and 1.02 ± 0.06, respectively.

Take `CC/C(=C(\c1ccccc1)c1ccc(OCCN(C)C)cc1)c1ccccc1`: the cell viability came out at 1.08 ± 0.05 in assay [1], 1.04 ± 0.064 in assay [2] and 1.05 ± 0.021 in assay [3]. The “TCF/Wnt firefly luciferase reporter signal” value in assay [4] was 0.872 ± 0.15; in assay [5] it was 0.859 ± 0.14.

As for `CC(=O)c1cc(CC=C(C)C)c(O)c(CC=C(C)C)c1`, the cell viability in assay [1] turned out to be 1.05 ± 0.014; in assay [2], 1.02 ± 0.035; in assay [3] it was 0.95 ± 0.011. The “TCF/Wnt firefly luciferase reporter signal” value in assay [4] amounted to 1.08 ± 0.15; in assay [5], 1.14 ± 0.064.

`Cc1cc(=O)c2c(O)cc(O)c(C)c2o1`: the results for the cell viability in assay [1], in assay [2] and in assay [3] were 0.906 ± 0.061, 0.873 ± 0.034 and 0.9105 ± 0.0035, respectively. Besides, the “TCF/Wnt firefly luciferase reporter signal” value is 1.25 ± 0.26 in assay [4] and 1.02 ± 0.039 in assay [5].

On to `CN[C@@H]1[C@H](O[C@H]2[C@H](O[C@H]3[C@H](O)[C@@H](O)[C@H](N=C(N)N)[C@@H](O)[C@@H]3N=C(N)N)O[C@@H](C)[C@]2(O)C=O)O[C@@H](CO)[C@H](O)[C@H]1O`, for which the results for the cell viability in assay [1], in assay [2] and in assay [3] were 0.962 ± 0.097, 0.936 ± 0.044 and 1.07 ± 0.078, respectively. Further, the “TCF/Wnt firefly luciferase reporter signal” value in assay [4] was 0.817 ± 0.0014; in assay [5], 0.935 ± 0.0028.
